According to PubChem BioAssay AID1159580 (chemical genetic matrix, 2015):
About 2,000 (36%) of roughly 5,500 compounds were called active. Not shown: some 18% with an inconclusive outcome. Rule as the data show it: active = normalized growth mostly below about 0.91 (no sharp cut-off); inconclusive = no clear call, values can overlap the other calls; inactive = mostly above about 0.92. The list shows a part of the results.

Assay: chemical genetic growth profiling, strain panel (AID 1159580);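 also: tested at 20 µM; growth read once vehicle control cultures reached saturation at 30 °C; 1 = growth at the plate median or of vehicle wells; lower values mean less growth of the strain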
Conditions: S. cerevisiae deletion strains, growth OD

Measured: normalized growth

Nc1ccc(C(=O)Oc2ccccc2)c(O)c1
inactive: locus YJR043C, strain POL32, active compounds read low 0.932 | locus YJR066W, strain TOR1, active compounds read low 0.893 | locus YKL009W, strain mrt4, active compounds read low 0.894 | locus YKL160W, strain elf1, active compounds read low 0.942 | locus YKL190W, strain CNB1, active compounds read low 0.939 | locus YKR091W, strain srl3, active compounds read low 0.948 | locus YLL001W, strain dnm1, active compounds read low 0.951 | locus YLL026W, active compounds read low 0.943 | locus YLL041C, strain sdh2, active compounds read low 0.929 | locus YLR027C, strain aat2, active compounds read low 0.927 | locus YLR058C, strain SHM2, active compounds read low 0.909 | locus YLR113W, strain HOG1, active compounds read low 0.862 | locus YLR221C, strain rsa3, active compounds read low 0.932 | locus YLR258W, strain gsy2, active compounds read low 0.948 | locus YLR342W, strain FKS1, active compounds read low 0.915 | locus YLR357W, strain rsc2, active compounds read low 0.919 | locus YLR370C, strain arc18, active compounds read low 0.927 | locus YLR384C, strain iki3, active compounds read low 0.962 | locus YML016C, strain PPZ1, active compounds read low 0.924 | locus YMR058W, strain fet3, active compounds read low 0.929 | locus YMR125W, strain sto1, active compounds read low 0.942 | locus YMR129W, active compounds read low 0.946 | locus YMR231W, strain pep5, active compounds read low 0.983 | locus YNL067W, strain RPL9B, active compounds read low 0.867 | locus YNL128W, strain TEP1, active compounds read low 0.905 | locus YNL153C, strain GIM3, active compounds read low 0.905 | locus YNL183C, strain NPR1, active compounds read low 0.859 | locus YNL209W, strain ssb2, active compounds read low 0.955 | locus YNL248C, strain rpa49, active compounds read low 0.923 | locus YNL250W, strain rad50, active compounds read low 0.95 | locus YNL322C, strain KRE1 (second series), active compounds read low 0.942 | locus YNR049C, strain mso1, active compounds read low 0.933 | locus YOL012C, strain htz1 1.98 | locus YOR001W, strain rrp6, active compounds read low 0.92 | locus YOR061W, strain CKA2, active compounds read low 0.928 | locus YOR069W, strain VPS5, active compounds read low 0.95 | locus YOR070C, strain gyp1, active compounds read low 0.937 | locus YOR080W, strain dia2, active compounds read low 0.961 | locus YOR083W, strain WHI5, active compounds read low 0.93 | locus YOR106W, strain vam3, active compounds read low 0.878 | locus YOR231W, strain MKK1, active compounds read low 0.923 | locus YOR265W, strain rbl2, active compounds read low 0.931 | locus YOR290C, strain snf2, active compounds read low 0.885 | locus YPL051W, strain arl3, active compounds read low 0.938 | locus YPL078C, strain atp4, active compounds read low 0.929 | locus YPL106C, strain sse1, active compounds read low 0.965 | locus YPL240C, strain hsp82, active compounds read low 0.953 | locus YPL256C, strain CLN2, active compounds read low 0.904
active: locus YJR075W, strain HOC1, active compounds read low 0.84 | locus YKL068W, active compounds read low 0.93 | locus YKL085W, strain MDH1 (second series), active compounds read low 0.914 | locus YKL085W, strain MDH1, active compounds read low 0.914 | locus YKR001C, strain vps1, active compounds read low 0.672 | locus YKR026C, strain gcn3, active compounds read low 0.896 | locus YLR039C, strain RIC1, active compounds read low 0.346 | locus YLR102C, strain apc9, active compounds read low 0.917 | locus YLR262C, strain YPT6 (second series), active compounds read low 0.558 | locus YLR262C, strain YPT6, active compounds read low 0.352 | locus YLR268W, strain sec22, active compounds read low 0.861 | locus YLR320W, strain mms22, active compounds read low 0.797 | locus YLR330W, strain CHS5, active compounds read low 0.876 | locus YLR342W, strain FKS1 (second series), active compounds read low 0.662 | locus YLR371W, strain rom2, active compounds read low 0.77 | locus YLR418C, strain cdc73, active compounds read low 0.453 | locus YML032C, strain rad52, active compounds read low 0.774 | locus YML120C, strain ndi1, active compounds read low 0.904 | locus YML124C, strain tub3, active compounds read low 0.904 | locus YMR078C, strain ctf18, active compounds read low 0.861 | locus YMR205C, strain PFK2, active compounds read low 0.861 | locus YMR223W, strain ubp8, active compounds read low 0.825 | locus YMR307W, strain GAS1, active compounds read low 0.402 | locus YNL071W, strain lat1, active compounds read low 0.786 | locus YNL233W, strain BNI4, active compounds read low 0.788 | locus YNL271C, strain bni1, active compounds read low 0.918 | locus YNL298W, strain CLA4, active compounds read low 0.908 | locus YNL307C, strain MCK1, active compounds read low 0.323 | locus YNR052C, strain pop2, active compounds read low 0.883 | locus YOL147C, strain pex11, active compounds read low 0.767 | locus YOR136W, strain idh2, active compounds read low 0.919 | locus YOR144C, strain elg1, active compounds read low 0.888 | locus YOR184W, strain ser1, active compounds read low 0.504 | locus YOR270C, strain vph1, active compounds read low 0.732 | locus YOR316C, strain cot1, active compounds read low 0.918 | locus YPR119W, strain clb2, active compounds read low 0.91 | locus YPR141C, strain kar3, active compounds read low 0.896 | locus YPR163C, strain tif3, active compounds read low 0.71 | locus YPR167C, strain met16, active compounds read low 0.885 | strain wtn01, active compounds read low 0.751
